The values that follow come from ChEMBL document CHEMBL1961873, “Compounds: GSK PKIS; Assays: Nanosyn kinase panel” (2012).

Each structure is given as a SMILES string.

Test [1] has as its target Mast/stem cell growth factor receptor Kit (Homo sapiens) (UniProt P10721). Particulars: at 1 µM.
Test [2] has as its system Mast/stem cell growth factor receptor Kit (Homo sapiens), P10721 [D816V]. To be noted: at 0.1 µM.
The test system is the same in test [3]. To be noted: at 1 µM.
The test system of test [4] is Mast/stem cell growth factor receptor Kit (Homo sapiens), P10721 [T670I]. To be noted: at 0.1 µM.
Mast/stem cell growth factor receptor Kit (Homo sapiens), P10721 [T670I], sequence (P10721 whole entry T670I): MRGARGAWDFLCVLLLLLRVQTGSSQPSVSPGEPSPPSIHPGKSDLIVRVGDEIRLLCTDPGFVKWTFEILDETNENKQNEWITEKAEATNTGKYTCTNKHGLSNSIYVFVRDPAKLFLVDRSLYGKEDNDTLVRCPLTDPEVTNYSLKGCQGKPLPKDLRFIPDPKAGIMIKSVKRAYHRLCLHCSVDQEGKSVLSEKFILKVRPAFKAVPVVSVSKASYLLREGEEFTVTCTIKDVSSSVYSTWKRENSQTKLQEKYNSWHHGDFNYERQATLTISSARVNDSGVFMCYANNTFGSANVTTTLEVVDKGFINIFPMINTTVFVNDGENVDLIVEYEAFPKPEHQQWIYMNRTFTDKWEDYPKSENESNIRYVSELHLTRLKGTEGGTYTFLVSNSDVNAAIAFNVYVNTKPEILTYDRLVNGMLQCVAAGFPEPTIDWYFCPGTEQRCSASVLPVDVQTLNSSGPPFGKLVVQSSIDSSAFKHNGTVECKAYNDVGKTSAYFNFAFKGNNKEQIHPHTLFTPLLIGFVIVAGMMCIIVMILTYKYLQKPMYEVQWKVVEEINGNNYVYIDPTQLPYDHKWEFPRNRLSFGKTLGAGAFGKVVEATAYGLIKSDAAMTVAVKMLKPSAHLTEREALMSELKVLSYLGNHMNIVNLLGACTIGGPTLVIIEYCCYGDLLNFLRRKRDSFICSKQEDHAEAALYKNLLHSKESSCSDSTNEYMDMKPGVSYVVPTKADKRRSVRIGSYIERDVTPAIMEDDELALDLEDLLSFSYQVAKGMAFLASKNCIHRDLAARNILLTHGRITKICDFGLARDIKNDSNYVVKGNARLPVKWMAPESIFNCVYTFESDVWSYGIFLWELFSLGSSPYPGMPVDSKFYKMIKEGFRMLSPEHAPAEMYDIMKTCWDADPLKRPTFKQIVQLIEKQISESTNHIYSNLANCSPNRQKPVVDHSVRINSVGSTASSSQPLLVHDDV
Test [5] has the same test system. To be noted: at 1 µM.
Test [6] concerns Mast/stem cell growth factor receptor Kit (Homo sapiens), P10721 [V560G]. To be noted: at 0.1 µM.
Mast/stem cell growth factor receptor Kit (Homo sapiens), P10721 [V560G], sequence (P10721 whole entry V560G): as the sequence (P10721 whole entry T670I) above, with V560G, I670T counted along it
For test [7] the test system is unchanged. Particulars: at 1 µM.
The target of test [8] is Tyrosine-protein kinase Lck (Homo sapiens) (UniProt P06239). Particulars: at 0.1 µM.
Tyrosine-protein kinase Lck (Homo sapiens), sequence (P06239 2-509 limits assumed): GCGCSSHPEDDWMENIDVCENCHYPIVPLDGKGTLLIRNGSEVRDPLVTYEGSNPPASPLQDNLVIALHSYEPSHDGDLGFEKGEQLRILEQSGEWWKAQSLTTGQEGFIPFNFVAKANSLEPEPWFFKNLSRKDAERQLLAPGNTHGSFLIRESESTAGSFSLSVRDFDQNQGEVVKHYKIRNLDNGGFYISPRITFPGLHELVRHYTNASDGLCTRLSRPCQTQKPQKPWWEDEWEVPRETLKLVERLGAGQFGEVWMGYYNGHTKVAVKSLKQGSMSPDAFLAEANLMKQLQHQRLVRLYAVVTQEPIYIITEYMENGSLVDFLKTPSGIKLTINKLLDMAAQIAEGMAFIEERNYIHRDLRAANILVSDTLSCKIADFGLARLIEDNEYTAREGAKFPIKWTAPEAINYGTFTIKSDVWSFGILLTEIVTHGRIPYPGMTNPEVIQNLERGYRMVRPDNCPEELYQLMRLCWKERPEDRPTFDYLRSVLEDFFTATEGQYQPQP
Test [9] has the same target. To be noted: at 1 µM.
The target in test [10] is Leukocyte tyrosine kinase receptor (Homo sapiens) (UniProt P29376). Particulars: at 0.1 µM.
Leukocyte tyrosine kinase receptor (Homo sapiens), sequence (P29376 whole entry): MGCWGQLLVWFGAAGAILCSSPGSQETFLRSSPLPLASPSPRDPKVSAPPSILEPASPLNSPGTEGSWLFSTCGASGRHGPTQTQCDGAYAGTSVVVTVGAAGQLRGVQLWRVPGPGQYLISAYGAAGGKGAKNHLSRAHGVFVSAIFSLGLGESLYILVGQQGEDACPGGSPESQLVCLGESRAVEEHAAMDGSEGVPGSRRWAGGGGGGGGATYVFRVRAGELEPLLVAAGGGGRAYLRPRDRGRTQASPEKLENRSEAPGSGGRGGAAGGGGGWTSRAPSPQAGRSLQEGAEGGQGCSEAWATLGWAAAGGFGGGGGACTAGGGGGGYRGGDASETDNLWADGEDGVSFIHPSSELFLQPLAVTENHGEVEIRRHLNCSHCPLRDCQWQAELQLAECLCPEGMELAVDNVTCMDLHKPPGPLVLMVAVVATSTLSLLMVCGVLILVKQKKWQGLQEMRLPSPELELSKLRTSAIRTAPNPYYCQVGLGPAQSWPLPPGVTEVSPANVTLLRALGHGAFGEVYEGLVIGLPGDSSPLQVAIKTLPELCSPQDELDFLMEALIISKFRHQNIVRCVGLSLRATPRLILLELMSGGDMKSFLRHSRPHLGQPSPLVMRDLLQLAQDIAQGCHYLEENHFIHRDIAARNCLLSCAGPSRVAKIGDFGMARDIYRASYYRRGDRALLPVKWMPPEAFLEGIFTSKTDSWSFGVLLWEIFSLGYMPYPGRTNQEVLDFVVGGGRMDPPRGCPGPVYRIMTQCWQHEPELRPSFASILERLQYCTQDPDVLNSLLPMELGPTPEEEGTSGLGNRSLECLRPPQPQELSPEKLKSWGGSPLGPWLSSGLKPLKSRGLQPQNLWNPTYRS
The target is the same in test [11]. Particulars: at 1 µM.
The target in test [12] is Tyrosine-protein kinase Lyn (Homo sapiens) (UniProt P07948). Particulars: at 0.1 µM.
Tyrosine-protein kinase Lyn (Homo sapiens), sequence (P07948 2-512 limits assumed): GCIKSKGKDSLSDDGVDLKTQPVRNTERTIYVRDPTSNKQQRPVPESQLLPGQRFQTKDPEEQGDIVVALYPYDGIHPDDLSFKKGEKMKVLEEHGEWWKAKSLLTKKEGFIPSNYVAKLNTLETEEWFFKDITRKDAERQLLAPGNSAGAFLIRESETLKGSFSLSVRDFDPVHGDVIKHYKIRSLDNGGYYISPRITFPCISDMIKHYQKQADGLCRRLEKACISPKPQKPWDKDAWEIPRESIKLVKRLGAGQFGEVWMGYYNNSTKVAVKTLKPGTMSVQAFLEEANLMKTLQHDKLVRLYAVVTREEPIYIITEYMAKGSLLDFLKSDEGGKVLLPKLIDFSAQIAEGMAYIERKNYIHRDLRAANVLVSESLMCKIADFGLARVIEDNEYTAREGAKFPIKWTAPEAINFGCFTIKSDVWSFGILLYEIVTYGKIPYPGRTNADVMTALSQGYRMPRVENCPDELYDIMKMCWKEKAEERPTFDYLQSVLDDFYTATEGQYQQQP
Test [13] has the same target. To be noted: at 1 µM.
For test [14] the target is unchanged. Particulars: at 0.1 µM. The source holds these as a separate data set.
The target is the same in test [15]. To be noted: at 1 µM. The source holds these as a separate data set.
For test [16], the target named is T1, Tyrosine-protein kinase Mer (Homo sapiens) (UniProt Q12866).
T1 sequence (whole entry): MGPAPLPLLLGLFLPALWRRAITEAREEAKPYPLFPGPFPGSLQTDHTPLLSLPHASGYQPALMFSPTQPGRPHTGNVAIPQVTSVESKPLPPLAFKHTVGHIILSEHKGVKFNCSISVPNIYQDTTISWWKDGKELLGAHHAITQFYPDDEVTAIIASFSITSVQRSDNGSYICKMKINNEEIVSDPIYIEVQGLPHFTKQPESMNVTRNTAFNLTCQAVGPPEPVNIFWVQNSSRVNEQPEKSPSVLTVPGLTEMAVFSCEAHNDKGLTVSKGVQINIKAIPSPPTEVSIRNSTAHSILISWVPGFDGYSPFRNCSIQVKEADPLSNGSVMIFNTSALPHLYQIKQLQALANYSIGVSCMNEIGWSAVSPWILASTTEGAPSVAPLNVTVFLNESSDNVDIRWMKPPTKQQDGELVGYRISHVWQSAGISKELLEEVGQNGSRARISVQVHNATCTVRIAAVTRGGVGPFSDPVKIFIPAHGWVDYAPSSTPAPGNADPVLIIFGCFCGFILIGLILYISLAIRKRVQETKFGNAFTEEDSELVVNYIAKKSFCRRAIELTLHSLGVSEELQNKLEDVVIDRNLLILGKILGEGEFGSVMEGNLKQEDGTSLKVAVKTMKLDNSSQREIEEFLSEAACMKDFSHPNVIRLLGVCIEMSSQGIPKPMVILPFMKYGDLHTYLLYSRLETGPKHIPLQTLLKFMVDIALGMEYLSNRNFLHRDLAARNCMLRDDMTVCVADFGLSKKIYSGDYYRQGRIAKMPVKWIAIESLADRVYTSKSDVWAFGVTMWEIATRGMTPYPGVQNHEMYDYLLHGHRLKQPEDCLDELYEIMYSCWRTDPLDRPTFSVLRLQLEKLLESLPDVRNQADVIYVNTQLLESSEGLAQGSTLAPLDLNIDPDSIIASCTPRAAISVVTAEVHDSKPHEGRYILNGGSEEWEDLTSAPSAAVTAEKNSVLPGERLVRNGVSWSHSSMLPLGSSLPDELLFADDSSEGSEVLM
To be noted: at 0.1 µM.

Test [17] has as its target T1, Tyrosine-protein kinase Mer (Homo sapiens). To be noted: at 1 µM.
The target in test [18] is Hepatocyte growth factor receptor (Homo sapiens) (UniProt P08581). Particulars: at 0.1 µM.
Hepatocyte growth factor receptor (Homo sapiens), sequence (P08581 whole entry): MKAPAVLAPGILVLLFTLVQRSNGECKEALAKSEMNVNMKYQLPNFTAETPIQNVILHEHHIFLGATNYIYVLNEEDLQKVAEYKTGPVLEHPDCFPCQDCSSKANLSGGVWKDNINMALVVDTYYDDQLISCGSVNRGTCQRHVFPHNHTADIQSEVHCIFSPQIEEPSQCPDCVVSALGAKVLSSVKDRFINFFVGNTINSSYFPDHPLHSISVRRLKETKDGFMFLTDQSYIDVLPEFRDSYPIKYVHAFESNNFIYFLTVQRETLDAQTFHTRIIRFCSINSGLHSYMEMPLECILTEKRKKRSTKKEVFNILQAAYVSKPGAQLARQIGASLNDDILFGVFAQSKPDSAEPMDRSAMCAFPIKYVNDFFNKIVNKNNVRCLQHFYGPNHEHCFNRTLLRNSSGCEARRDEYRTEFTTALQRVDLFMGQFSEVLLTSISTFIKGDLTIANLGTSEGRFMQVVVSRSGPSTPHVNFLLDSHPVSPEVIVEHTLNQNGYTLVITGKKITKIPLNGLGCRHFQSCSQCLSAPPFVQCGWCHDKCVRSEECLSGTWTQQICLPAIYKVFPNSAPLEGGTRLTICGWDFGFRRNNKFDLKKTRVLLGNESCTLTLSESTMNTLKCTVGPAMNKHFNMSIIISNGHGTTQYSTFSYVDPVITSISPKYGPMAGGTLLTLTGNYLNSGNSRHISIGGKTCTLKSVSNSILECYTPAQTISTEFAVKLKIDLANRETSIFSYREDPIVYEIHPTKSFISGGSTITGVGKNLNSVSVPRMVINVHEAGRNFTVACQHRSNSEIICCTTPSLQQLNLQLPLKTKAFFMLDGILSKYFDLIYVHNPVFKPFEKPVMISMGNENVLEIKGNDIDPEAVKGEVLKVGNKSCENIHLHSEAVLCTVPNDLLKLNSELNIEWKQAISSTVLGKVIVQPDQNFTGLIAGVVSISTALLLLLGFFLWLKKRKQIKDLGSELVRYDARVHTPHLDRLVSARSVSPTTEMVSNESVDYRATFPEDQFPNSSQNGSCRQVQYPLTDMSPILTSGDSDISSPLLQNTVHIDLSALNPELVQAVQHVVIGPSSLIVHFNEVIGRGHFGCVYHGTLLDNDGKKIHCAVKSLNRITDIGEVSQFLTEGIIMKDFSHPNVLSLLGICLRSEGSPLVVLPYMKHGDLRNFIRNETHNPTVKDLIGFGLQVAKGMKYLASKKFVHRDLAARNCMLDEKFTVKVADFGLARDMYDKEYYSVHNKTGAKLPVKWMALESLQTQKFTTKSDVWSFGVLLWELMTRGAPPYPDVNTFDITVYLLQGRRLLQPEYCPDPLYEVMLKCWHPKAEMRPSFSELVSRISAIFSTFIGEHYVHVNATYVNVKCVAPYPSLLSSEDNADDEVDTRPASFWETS
The target is the same in test [19]. To be noted: at 1 µM.
For test [20], the target named is T2, Muscle, skeletal receptor tyrosine-protein kinase (Homo sapiens) (UniProt O15146).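 Note: values are mean inhibition of MuSK from the GSK PKIS kinase screening panel.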
T2 sequence (whole entry): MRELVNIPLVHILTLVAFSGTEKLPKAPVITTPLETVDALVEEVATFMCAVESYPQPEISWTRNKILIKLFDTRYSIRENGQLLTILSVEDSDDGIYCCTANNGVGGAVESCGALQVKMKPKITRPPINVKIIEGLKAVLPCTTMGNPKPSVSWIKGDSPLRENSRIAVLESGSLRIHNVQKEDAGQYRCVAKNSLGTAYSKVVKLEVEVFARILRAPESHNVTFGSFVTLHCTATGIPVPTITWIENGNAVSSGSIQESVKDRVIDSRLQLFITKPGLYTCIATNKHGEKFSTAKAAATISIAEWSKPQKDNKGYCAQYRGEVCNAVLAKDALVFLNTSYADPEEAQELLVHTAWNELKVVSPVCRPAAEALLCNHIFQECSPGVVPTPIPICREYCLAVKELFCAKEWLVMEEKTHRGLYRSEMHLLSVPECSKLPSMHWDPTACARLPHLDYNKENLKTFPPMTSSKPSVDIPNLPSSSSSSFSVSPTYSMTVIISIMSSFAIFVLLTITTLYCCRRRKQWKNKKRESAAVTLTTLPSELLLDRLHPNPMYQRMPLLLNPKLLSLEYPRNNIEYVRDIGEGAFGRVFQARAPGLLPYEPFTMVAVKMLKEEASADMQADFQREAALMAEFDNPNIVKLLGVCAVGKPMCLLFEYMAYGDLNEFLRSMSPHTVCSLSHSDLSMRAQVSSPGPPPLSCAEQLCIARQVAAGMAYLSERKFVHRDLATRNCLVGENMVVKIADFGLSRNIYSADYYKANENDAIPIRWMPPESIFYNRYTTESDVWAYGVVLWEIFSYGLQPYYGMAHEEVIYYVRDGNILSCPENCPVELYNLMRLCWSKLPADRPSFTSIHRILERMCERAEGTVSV
Particulars: at 0.1 µM.

Mast/stem cell growth factor receptor Kit (Homo sapiens), P10721 [D816V], sequence (P10721 whole entry D816V): as the sequence (P10721 whole entry T670I) above, with I670T, D816V counted along it
Mast/stem cell growth factor receptor Kit (Homo sapiens), sequence (P10721 whole entry): as the sequence (P10721 whole entry T670I) above, with I670T counted along it

For orientation: inhibition means the change of the read-out against control, counted positive when it falls. For `CC(C)(CO)CNC(=O)c1ccc2c(c1)/C(=N/Nc1ccc(S(N)(=O)=O)cc1)C(=O)N2`, the inhibition in test [1] is 6.13%; in test [2], -0.32%; in test [3], 9.15%; in test [4], -1.23%; in [5], -1.94%; in test [6], -0.35%. Besides, the inhibition was 1.1% in [7]; 0.12% in [8]; 3.08% in test [9]; -1.7% in test [10]; -1.87% in test [11]; -1.12% in test [12]. In addition, the inhibition in [13] is 9.87%; in test [14], -1.58%; in test [15], 8.71%; in test [16], -2.26%; in [17], 1.33%; in [18], 9.65%. Further, the figures for the inhibition in [19] and in test [20] were 9.33% and 3.03%, respectively.

Consider `N#Cc1c(NC(=O)CN2CCOCC2)sc2c1CCCC2`, for which the inhibition in [1] was determined as 7.99%; in test [2] it was 3.63%; in test [3], 3.93%; in [4] it was 4.93%; in test [5], 3.32%; in test [6], 2.47%. The inhibition was 3.82% in test [7]; 1.87% in test [8]; 4.64% in test [9]; 4.93% in test [10]; 4.38% in test [11]; 4.72% in test [12]. Moreover, the inhibition turned out to be 7.89% in test [13]; 2.92% in test [14]; 5.26% in [15]; 1.87% in [16]; 4.98% in [17]; 7.91% in test [18]. Moreover, the inhibition was determined as 13% in test [19] and 2.41% in test [20].

Turning to `CCN(CC)S(=O)(=O)c1ccc(OC)c(Nc2ncc(-c3ccccc3)o2)c1`, the inhibition came to 87.8% in test [1]; 3.78% in [2]; 6.46% in test [3]; 3.41% in test [4]; 48.3% in test [5]; 7.63% in test [6]. Moreover, the inhibition in [7] was 13.6%; in [8], 4.39%; in test [9], 24.8%; in test [10], -0.3%; in test [11] it was -0.4%; in [12], 4.63%. The inhibition stood at 34.8% in test [13]; 4.28% in test [14]; 28.9% in test [15]; 0.62% in test [16]; 2.09% in test [17]; 3.7% in test [18]. Also, the inhibition in test [19] is 4.3%; in test [20], -2.42%.

For `c1ccc(-c2nc3n(c2-c2ccc4c(c2)OCO4)CCC3)nc1`, the inhibition is 1.73% in test [1]; 2.63% in test [2]; 0.34% in [3]; 2.34% in [4]; 2.64% in test [5]; -1.47% in [6]. The inhibition in test [7] is -1.27%; in test [8] it was 0.66%; in [9], 3.01%; in test [10], 0.09%; in test [11], 0.36%; in test [12] it was 1.78%. Besides, the inhibition worked out at 2.26% in test [13]; 0.94% in test [14]; 0.92% in test [15]; 1.83% in test [16]; 0.66% in test [17]; 2.27% in test [18]. The inhibition is -1.42% in test [19] and 0.55% in test [20].

For the compound `CC(=O)Nc1cccc(C#Cc2cncnc2Nc2ccc(OCc3cccc(F)c3)c(Cl)c2)c1`, the inhibition in test [1] was 2.18%; in [2] it was 1.33%; in test [3] it was 0.94%; in test [4], 0.96%; in test [5], -0.24%; in [6], 2.26%. Moreover, the inhibition was 5.18% in test [7]; 1.97% in [8]; 3.76% in [9]; 0.86% in test [10]; 0.9% in [11]; 1.26% in [12]. Further, the inhibition came out at 1.6% in test [13]; 1.1% in test [14]; 0.14% in test [15]; 1.62% in [16]; 2.65% in test [17]; 4.11% in test [18]. Moreover, the inhibition in test [19] came to 1.83%; in test [20] it was 2.39%.

Consider `CCc1nn2ncccc2c1-c1ccnc(NC2CC2)n1`, for which the inhibition in test [1] amounted to 7.72%; in test [2], 0.04%; in test [3], 1.83%; in [4], 1.32%; in test [5], 2.12%; in test [6], 0.78%. Moreover, the inhibition worked out at 3.12% in test [7]; 2.82% in test [8]; 6.75% in test [9]; 3.02% in [10]; 3.47% in test [11]; 2.13% in test [12]. Further, the inhibition in test [13] worked out at 2.84%; in [14] it was 2.22%; in test [15], 3.39%; in [16] it was 3.92%; in test [17], 4.58%; in test [18], 6.93%. The inhibition worked out at 4.86% in [19] and 1.52% in test [20].

Take `CS(=O)(=O)CCNCc1coc(-c2ccc3ncnc(Nc4ccc(OCc5ccccc5)cc4)c3c2)c1`: the inhibition was 8.33% in test [1]; 0.03% in test [2]; 1.72% in test [3]; 2.17% in [4]; 3.24% in test [5]; 0.76% in test [6]. The inhibition in [7] was determined as 2.94%; in [8], 3.8%; in test [9], 14.4%; in test [10] it was 4.91%; in test [11] it was 11.4%; in test [12], 3.61%. Moreover, the inhibition in [13] came to 8.56%; in test [14], 3.96%; in test [15], 6.66%; in [16], 5.03%; in test [17], 29.9%; in [18] it was 9.58%. In addition, the inhibition in test [19] came to 9.58%; in [20], 2.22%.

In the case of `Cc1ccc2c(-c3ccnc(Nc4ccccc4)n3)c(-c3ccc(F)cc3)nn2n1`, the inhibition in test [1] was 75.7%; in test [2] it was 1.56%; in [3], -0.04%; in [4], 0.33%; in [5], 3.98%; in test [6], 1.13%. The inhibition in [7] amounted to 27.9%; in test [8], 15.8%; in [9] it was 56.9%; in test [10], 2.45%; in test [11], 2.78%; in [12], 10.8%. The inhibition in test [13] worked out at 50.1%; in test [14] it was 8.55%; in test [15], 44.4%; in test [16] it was 3.07%; in [17], 23.9%; in test [18], 1.64%. Moreover, the inhibition in test [19] turned out to be 8.18%; in test [20] it was 3.5%.
